Screens as filed in PubChem.
Compounds with a hit are over-represented: about 0.55% of the library has one in this group of screens.
LDHA block: blocks human lactate dehydrogenase A | 0.15% of 480,000 active | activity change, % (values are at about 110 or 230 µM) | AID 1347041 | purified LDHA, NADH/diaphorase-resazurin fluorescence; active compounds read low; in the data active = activity change below about -30%; inconclusive = mostly about -25% to -30%;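 note: plate controls were DMSO wells for no effect and wells without enzyme for full effect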
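LDH5 2 nM; NADH 0.06 mM, pyruvate 0.2 mM; 200 mM Tris pH 7.4, EDTA, Tween-20; 5 min RT. Detection: diaphorase 0.133 mg/mL + resazurin 37 µM, fluorescence ex540/em590 at 0 and 20 min; normalized to enzyme-free and DMSO wells.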
GRP78 ERSR act: ER stress response induction in glioma; U87-MG GRP78 promoter luciferase reporter, 16 h; 0.02% of 420,000 active; AID 602332; Potency, µM, without a hit: top-dose activation, most hits filed as activators; note: potency is the fitted concentration of half-maximal effect; series mostly up to about 76 µM; % of control where 0% means no effect; nearly all actives have a fitted effect of over 35% in size
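ERSR induction read as luciferase luminescence (Bright-Glo, 10 min at room temperature) in stably transfected human U87-MG glioma cells exposed to compounds for 16 h, using GRP78 as sensor.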
TSHR antagonist: human thyrotropin receptor antagonism; P16473; TSHR-expressing cells, TSH-stimulated cAMP HTRF, 2 h; active compounds read low; activity change, negative = inhibition, % at 11.5 µM; 0.2% of 330,000 active; AID 504810;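 active = activity change below a set negative limit, meaning inhibition stronger than a set level, cut at about -70% in these data; inconclusive = activity change between two set negative limits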; note: % is set by controls: 0 for no effect and ±100 for the full control effect
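TSHR-expressing cells were treated with compounds, then stimulated with TSH at EC80 (4nM final) for 2 hours at 37 deg C. Cellular cAMP was measured by HTRF competition between lysate cAMP and cAMP-d2 for a cryptate-labelled anti-cAMP antibody.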
TCR act: activates T cell receptor signaling; primary human leukocytes, anti-CD3, IL-2 HTRF, 48 h; Potency, µM (titrated, usually from 9.22 µM), inactives show top-dose activation of IL-2 secretion, usual class: activators; 330,000 tested, under 10 active; AID 504894; note: % of control where 0% means no effect
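Using a-CD3 beads without co-stimulation, primary human leukocytes were exposed to compounds for 48 hr. An HTRF IL-2 kit measured the cytokine, with europium-to-d2 energy transfer producing emission at 665nm upon 320nm excitation.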
RGS4 inhibitor: inhibitors of human regulator of G protein signaling 4. P49798. Transcreener GDP fluorescence polarization, RGS4-accelerated GTP hydrolysis. Potency, µM (doses to about 114 µM), for the others: at the highest dose activity change, negative = inhibition, most hits filed as inhibitors. 0.039% of 390,000 active; note: potency is the fitted concentration of half-maximal effect; % is set by controls: 0 for no effect and ±100 for the full control effect; nearly all actives have a fitted effect of over 75% in size
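MLSMR compounds (23 nl, pin-transferred) preincubated 10 min at room temperature with a 500nM (2x) first reagent, then RGS4 at 900nM (2x) plus Transcreener GDP mix added; fluorescence polarization (620/688 nm) read before and after 90 min at 30 °C.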
Akt phos inh: Akt phosphorylation inhibition | Neuro2A IGF-stimulated pAkt S473 HTRF, 20 min; active compounds read low | activity change, % for hits at 50 µM | 0.32% of 360,000 active | AID 651550; in the data active = activity change below about -80%; inconclusive = mostly about -51% to -80%; note: % is set by controls: 0 for no effect and ±100 for the full control effect
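Single-point screen (50 µM final compound) in Neuro2A cells stimulated 20 min with 6 nM IGF at 37 deg C. After lysis, Ser473-phosphorylated Akt read by HTRF (ex 330 nm, em 615/665 nm) as the 665/615 ratio.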
An asterisk follows results filed as active; i = inactive; u = inconclusive; x = no result given; [ ] = another dose, or the depositor's remark. Unless noted, calls come from the whole dose curve; as a rule, active = well fitted curve in the direction sought with a large enough effect; inconclusive = small, poorly fitted or top-dose-only effect, or another doubt; inactive = no such curve, though single readings can be large; an effect the other way counts as inactive or inconclusive.

SMILES	LDHA block	GRP78 ERSR act	TSHR antagonist	TCR act	RGS4 inhibitor	Akt phos inh
CC1(C)C2CCC(C2)C1(C)NC(=O)CN1CCN(Cc2ccccc2)CC1 (stereo not given)	-40*	-5%	-3	3%	-11%	i
COCCNC(C(=O)Nc1ccc([N+](=O)[O-])cc1Br)c1ccccc1 (stereo not given)	3	-2%	5	-1%[46.1 µM]	26%	i
O=C(Nc1ccc2c(c1)OCCO2)C1CCCN1S(=O)(=O)c1ccc(Cl)cc1 (stereo not given)	-5	-2%	-2	7%	10%	-111%*
C[C@H](CO)N1C[C@H](C)[C@@H](CN(C)S(=O)(=O)c2cccc(F)c2)OCc2cn(nn2)CCCC1=O	-34*	-2%	x	x	x	i
Cc1nonc1NC(=O)CSc1nc2cc(Cl)ccc2c2c1CCCC2	-2	-7%	13	-4%	10%	-94%*
CC1=C(C(=O)Nc2ccccc2)C(c2cccs2)n2nnnc2N1 (stereo not given)	-9	-2%	18	x	8%	-96%*
Cc1nc(N2CCN(Cc3ccccc3)CC2)nc2c1C(=O)CC(C)C2 (stereo not given)	3	-1%	-13	3%	-14%	-110%*
O=c1[nH]c(=O)n(Cc2ccccc2)c2nc(-c3ccncc3)n(CC3CCCO3)c12 (stereo not given)	-3	x	x	x	x	x
CCOC(=O)c1c(C)nc2sc3c(=O)n(-c4ccc(C(C)=O)cc4)cnc3c2c1-c1ccc(OC)cc1	-6	-4%	-5	0%	3%	-108%*
N#C/C(=C\c1ccc2cccnc2c1)c1nc2ccccc2[nH]1	8	x	x	x	x	x
CCN(CC)C(=O)c1sc2nc(N3CCOCC3)c3c(c2c1N)CCN(C)C3	7	x	x	x	x	x
